Out of some 58,000 sequences screened, about 4,600 (7.9%) were called active. The sample holds actives, similar sequences and a random draw of the others, so the mix is not that of the screen. No stated cut-off is given here; in the data, active = GI50 up to about 1.1 µM and inactive = higher. Measured potencies and affinities stand elsewhere.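 Cells were grown in 96-well plates and exposed to each compound for 48 hours at five concentrations; endpoints were interpolated linearly between bracketing concentrations, or set to the highest concentration if not reached. GI50 is the concentration that inhibits growth by half.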
What follows are substances tested on SW-620 (assay: NCI tumour cell line growth inhibition, 48 h).
“[Bis(aminomethyl)ethylmethylsilane]tetrachloroplatinum(IV), CHEMBL2146192” was tested, and the GI50 was 1020 nM.
With “[Bis(aminomethyl)diethylsilane]tetrachloroplatinum(IV), CHEMBL2146203” the GI50 was 483 nM.
In the case of “[Bis(aminomethyl)dimethylsilane]dichloroplatinum (II), CHEMBL2146201”, the GI50 is reported as 4860 nM.
Work on “[Bis(aminomethyl)pentamethylenesilane]tetrachloropaltinum(IV), CHEMBL2146204” yielded a GI50 of 1060 nM.
“[Bis(aminomethyl)pentamethylenesilane]dichloropaltinum(II), CHEMBL2146202” was tested, and the GI50 was 6700 nM.
Work on “cis-Bis[[(trimethylsilyl)methyl]amino]tetrachloroplatinum(IV), CHEMBL2146191” yielded a GI50 of 2400 nM.
Substance “[Bis(aminomethyl)dimethylsilane]tetrachloroplatinum(IV), CHEMBL2146190” has a GI50 of 1890 nM.
“[Bis(aminomethyl)tetramethylenesilane]tetrachloropaltinum(IV), CHEMBL2146189” was tested, and the GI50 was 1490 nM.
Work on CISPLATIN, CHEMBL11359 yielded a GI50 of 3870 nM.
“mu-(1,7-nanodiamine-N,N')bis-(cis-aminedichloroplatimum (II)), CHEMBL2146215” showed a GI50 of 32100 nM.
With “[Bis(aminomethyl)tetramethylenesilane]dichloropaltinum(II), CHEMBL2146205” the GI50 was 5160 nM.

From ChEMBL document CHEMBL1201862, “PubChem BioAssay data set” (2004)
